Assay results taken from PubChem BioAssay AID623996 (NMMLSC, 2012).
Potency and affinity values are given separately. Active and inactive are the calls of the source.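 How the source made its calls: active means fitted concentration giving half the maximal Nile Red retention below 100 µM; inactive means the rest.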

Each compound was assayed against Multidrug resistance protein CDR1 (Candida albicans) (UniProt P43071) (assay: CaCdr1 efflux pump inhibitor potency, dose response, singleplex, Cherry Pick2 set (AID 623996)). Conditions: S. cerevisiae AD/CaCDR1, Nile Red efflux inhibition, flow cytometry; series mostly up to 100 µM; efflux inhibition response: at the top concentration.
Sequence of Multidrug resistance protein CDR1 (Candida albicans) (P43071 whole entry, looked up): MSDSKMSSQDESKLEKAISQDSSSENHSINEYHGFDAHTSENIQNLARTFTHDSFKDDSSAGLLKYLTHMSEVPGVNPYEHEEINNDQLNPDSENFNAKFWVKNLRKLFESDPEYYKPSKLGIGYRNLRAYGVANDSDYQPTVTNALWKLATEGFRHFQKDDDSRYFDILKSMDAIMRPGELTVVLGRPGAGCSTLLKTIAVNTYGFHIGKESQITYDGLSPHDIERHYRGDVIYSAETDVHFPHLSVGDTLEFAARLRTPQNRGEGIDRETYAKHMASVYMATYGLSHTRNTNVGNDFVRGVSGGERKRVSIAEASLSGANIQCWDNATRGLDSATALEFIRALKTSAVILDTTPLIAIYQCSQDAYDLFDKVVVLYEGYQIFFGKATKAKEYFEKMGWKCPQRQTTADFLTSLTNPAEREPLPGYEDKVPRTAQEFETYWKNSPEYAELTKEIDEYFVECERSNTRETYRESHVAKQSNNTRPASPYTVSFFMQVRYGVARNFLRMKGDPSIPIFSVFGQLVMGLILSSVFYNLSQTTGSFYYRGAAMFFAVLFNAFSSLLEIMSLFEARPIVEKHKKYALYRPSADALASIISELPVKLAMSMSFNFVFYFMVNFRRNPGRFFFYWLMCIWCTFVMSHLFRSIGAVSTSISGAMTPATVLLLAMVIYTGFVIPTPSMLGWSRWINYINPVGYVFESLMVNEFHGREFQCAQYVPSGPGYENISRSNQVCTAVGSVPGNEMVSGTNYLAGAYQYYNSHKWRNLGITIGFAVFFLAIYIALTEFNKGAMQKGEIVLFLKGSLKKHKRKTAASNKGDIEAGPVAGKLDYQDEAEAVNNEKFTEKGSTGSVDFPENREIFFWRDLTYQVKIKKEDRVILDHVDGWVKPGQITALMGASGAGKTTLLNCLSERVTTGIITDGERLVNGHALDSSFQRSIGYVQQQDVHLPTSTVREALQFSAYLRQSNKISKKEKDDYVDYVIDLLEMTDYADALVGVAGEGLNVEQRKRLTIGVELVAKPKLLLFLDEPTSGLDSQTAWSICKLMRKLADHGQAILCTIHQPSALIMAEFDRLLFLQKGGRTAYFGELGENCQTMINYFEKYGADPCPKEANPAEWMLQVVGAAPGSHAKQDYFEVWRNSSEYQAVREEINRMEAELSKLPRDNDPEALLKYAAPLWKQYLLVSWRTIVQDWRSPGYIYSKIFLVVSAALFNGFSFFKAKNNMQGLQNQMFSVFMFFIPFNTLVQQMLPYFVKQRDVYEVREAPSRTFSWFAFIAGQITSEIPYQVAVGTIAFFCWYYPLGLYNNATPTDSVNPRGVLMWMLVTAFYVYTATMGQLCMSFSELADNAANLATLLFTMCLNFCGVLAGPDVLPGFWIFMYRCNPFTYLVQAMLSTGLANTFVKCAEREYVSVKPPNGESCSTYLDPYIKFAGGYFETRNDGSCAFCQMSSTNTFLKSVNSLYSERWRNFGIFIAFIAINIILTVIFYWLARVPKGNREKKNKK

Efflux inhibition response, inactive:
CCCCNC(=O)C1CCC(CNc2nc(=S)[nH]c3ccccc23)CC1 (stereo not given) 0.84%, O=C(CSc1nnc(Cc2cccs2)n1Cc1ccco1)Nc1cccc(Cl)c1 -3.15%, CN1Cc2cc(C(=O)c3ccccc3O)cnc2NC1=O -3.93%, O=C(C[n+]1cc(-c2ccc(Cl)cc2)n2c1CCC2)N1c2ccccc2Sc2ccccc21 -1.21%, COc1ccc([C@H]2CC(=O)C=C(c3ccnc4ccc(Cl)cc34)C2)cc1 119%, Cc1cccc2sc(N(CCCN(C)C)C(=O)c3ccc(Cl)s3)nc12 -1.4%, CC(C)C(=O)N1CCC2(CC1)Oc1ccc(Cl)cc1C(=O)C21CC(c2ccc(Cl)cc2)=NO1 (stereo not given) 28.3%, CCCCN1Cc2cc(C(=O)c3cc(OC)ccc3O)cnc2NC1=O -3.22%, Cc1cc(C)c2sc(N(CCCN(C)C)C(=O)c3ccc(Br)s3)nc2c1 18.1%, COc1ncccc1C(=O)NC1CCCc2c1cnn2-c1cc(C)cc(C)c1 (stereo not given) -0.65%, Cc1ccc(C2CC(c3ccccc3)=NN2c2ccc(S(N)(=O)=O)cc2)cc1 (stereo not given) -0.8%, O=C(NCCc1ccc(Cl)cc1)C1CCC(CNc2nc(=S)[nH]c3ccccc23)CC1 (stereo not given) -1.47%, NS(=O)(=O)c1ccc(N2N=C(c3ccccc3)CC2c2cccc(Br)c2)cc1 (stereo not given) -1.26%, Cc1ccc(CN2C(=O)C(CC(C)C)Nc3ncnc(N4CCN(c5ccccc5)CC4)c32)cc1 (stereo not given) -4.11%, COc1cccc(N2CCN(C(=O)C3CCCN(c4ncnc5c4nc4n5CCCCC4)C3)CC2)c1 (stereo not given) -1.74%, COc1ccc(CNC(=O)C(C#N)c2nc3ccccc3nc2N2CCCC2)cc1 (stereo not given) -3.36%, Cc1ccc(O)c(C(=O)c2cnc3c(c2)CN(C)C(=O)N3)c1 0.64%, COc1ccc(O)c(C(=O)c2cnc3c(c2)CN(C)C(=O)N3)c1 0.22%, Cc1ccc2sc(N(CCCN(C)C)C(=O)c3ccc(Br)s3)nc2c1C 2.11%, Cc1ccc(N2CCN(C(=O)C3CCCN(c4ncnc5c4nc4n5CCCCC4)C3)CC2)c(C)c1 (stereo not given) -0.74%, O=C(c1ccc2c(c1)OCO2)N1CCC2(CC1)Oc1ccc(F)cc1C(=O)C21CC(c2ccc(Cl)cc2)=NO1 (stereo not given) 26.2%, Cc1ccc(-c2c[n+](CC(=O)N3c4ccccc4Sc4ccccc43)c3n2CCC3)cc1 -4.43%, CCCCCCCCCC[N+](C)(C)CC/C=C1/c2ccccc2Sc2ccc(Cl)cc21 164%, C[C@H](CO)N1C[C@H](C)[C@@H](CN(C)S(=O)(=O)c2ccccc2)Oc2c(NC(=O)Nc3ccccc3)cccc2C1=O 52.5%, O=C(C1CCCN(c2ncnc3c2nc2n3CCCCC2)C1)N1CCN(c2cccc(Cl)c2)CC1 (stereo not given) -1.77%, NC1=NC[C@H](Cc2ccc(O)cc2)N1CCCCC1CCCCC1 -0.35%

outcome, inactive:
Cc1ccc(O)c(C(=O)c2cnc3c(c2)CN(CCC(C)C)C(=O)N3)c1, COc1ccc(CNC(=O)C(C#N)c2nc3ccccc3nc2N2CCN(C)CC2)cc1 (stereo not given), CCC(=O)N1CCN(c2ccc(Cl)cc2NC(=O)c2ccc3c(c2)OCCO3)CC1, CCCCN1Cc2cc(C(=O)c3cc(F)ccc3O)cnc2NC1=O
